Results reported in publication PMC7862700, “An all-to-all approach to the identification of sequence-specific readers for epigenetic DNA modifications on cytosine”.

Key:
Experiment in all cases: DAPPL (digital affinity profiling via proximity ligation, sequencing); 10 mM Tris-HCl pH 7.5, 50 mM NaCl, 1 mM DTT, 4% glycerol, room temperature, 30 min; GST-TFs on glutathione beads, 16-mer random dsDNA library, 0.1% formaldehyde crosslink after washing; high values mean tight binding
FLI1 = target: T1, FLI1 (Homo sapiens, UniProt Q01543 1-452); conditions: protein: recombinant; tags: N-terminal GST; dsDNA, one strand shown
T1 sequence: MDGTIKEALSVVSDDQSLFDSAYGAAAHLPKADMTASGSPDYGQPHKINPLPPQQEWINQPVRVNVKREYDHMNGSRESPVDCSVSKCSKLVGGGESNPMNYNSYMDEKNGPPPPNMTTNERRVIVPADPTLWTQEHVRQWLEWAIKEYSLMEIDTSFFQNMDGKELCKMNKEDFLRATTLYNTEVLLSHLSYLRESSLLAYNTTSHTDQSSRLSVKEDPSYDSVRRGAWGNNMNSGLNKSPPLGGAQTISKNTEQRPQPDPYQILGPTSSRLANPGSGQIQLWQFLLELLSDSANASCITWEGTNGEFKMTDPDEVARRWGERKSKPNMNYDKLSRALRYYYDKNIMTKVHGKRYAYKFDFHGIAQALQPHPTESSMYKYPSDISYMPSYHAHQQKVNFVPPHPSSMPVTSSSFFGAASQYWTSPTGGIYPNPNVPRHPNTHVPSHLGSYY
In short: (§1)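 Beads coated with glutathione captured GST-fused human transcription factors that had been expressed in yeast, and the factors were then given DNA barcodes and pooled with a tag-only sample. The pools were incubated with 200 nmole of a random double-stranded 16-mer DNA library in Tris/NaCl/DTT/glycerol buffer for 30 min at room temperature, washed, crosslinked with 0.1% formaldehyde and proximity-ligated with BsaI/T4 ligase at 37 °C for 1 h. PCR amplification and Illumina NextSeq500 sequencing came last. Binding signal is each hexamer's read frequency for a factor divided by its frequency for the tag-only sample.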

ELK1 = target: T2, ELK1 (Homo sapiens, UniProt P19419 1-428); conditions: protein: recombinant; tags: N-terminal GST; dsDNA, one strand shown
T2 sequence: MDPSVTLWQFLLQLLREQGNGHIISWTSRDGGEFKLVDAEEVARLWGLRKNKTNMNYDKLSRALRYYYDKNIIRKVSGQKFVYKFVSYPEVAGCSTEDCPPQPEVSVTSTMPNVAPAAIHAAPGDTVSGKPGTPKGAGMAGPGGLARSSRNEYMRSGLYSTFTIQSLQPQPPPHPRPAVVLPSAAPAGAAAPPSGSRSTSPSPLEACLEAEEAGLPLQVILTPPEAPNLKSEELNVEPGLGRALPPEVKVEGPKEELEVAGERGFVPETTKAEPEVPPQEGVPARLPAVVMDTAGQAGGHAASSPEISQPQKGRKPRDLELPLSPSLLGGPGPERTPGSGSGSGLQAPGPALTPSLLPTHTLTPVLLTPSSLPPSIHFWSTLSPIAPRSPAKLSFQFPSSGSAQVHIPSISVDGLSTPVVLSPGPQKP
In short: as §1

GABPA = target: T3, GABPA (Homo sapiens, UniProt Q06546 1-454); conditions: protein: recombinant; tags: N-terminal GST; dsDNA, one strand shown
T3 sequence: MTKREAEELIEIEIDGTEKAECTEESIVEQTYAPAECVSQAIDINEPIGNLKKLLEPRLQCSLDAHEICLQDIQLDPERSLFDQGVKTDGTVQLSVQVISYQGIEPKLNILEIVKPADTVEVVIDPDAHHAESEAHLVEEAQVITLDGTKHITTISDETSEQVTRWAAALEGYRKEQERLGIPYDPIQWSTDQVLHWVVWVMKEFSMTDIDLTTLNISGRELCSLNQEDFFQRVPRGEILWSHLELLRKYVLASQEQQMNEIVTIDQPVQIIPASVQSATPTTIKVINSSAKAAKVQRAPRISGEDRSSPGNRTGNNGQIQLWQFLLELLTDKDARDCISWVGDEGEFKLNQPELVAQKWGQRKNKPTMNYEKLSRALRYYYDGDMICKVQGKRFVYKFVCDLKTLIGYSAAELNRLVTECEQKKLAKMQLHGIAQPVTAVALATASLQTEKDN
In short: as §1

ERG = target: T4, ERG (Homo sapiens, UniProt P11308 1-479); conditions: protein: recombinant; tags: N-terminal GST; dsDNA, one strand shown
T4 sequence: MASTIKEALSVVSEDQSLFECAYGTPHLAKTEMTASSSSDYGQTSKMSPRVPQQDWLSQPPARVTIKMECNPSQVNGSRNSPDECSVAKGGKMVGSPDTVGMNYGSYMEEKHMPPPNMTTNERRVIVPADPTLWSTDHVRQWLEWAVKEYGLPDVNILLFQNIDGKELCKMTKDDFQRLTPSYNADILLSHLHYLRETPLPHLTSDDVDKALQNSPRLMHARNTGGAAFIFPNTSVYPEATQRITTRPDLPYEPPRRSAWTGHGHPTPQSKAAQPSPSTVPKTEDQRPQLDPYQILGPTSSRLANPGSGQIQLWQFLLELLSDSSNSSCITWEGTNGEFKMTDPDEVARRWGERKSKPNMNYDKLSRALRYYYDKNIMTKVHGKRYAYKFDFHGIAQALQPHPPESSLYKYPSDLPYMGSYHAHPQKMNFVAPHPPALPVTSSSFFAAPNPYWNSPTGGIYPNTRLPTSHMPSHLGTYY
In short: as §1

ELF1 = ELF1 (Homo sapiens, UniProt P32519 1-619); conditions: protein: recombinant; tags: N-terminal GST; dsDNA, one strand shown
Sequence of ELF1 (P32519 whole entry): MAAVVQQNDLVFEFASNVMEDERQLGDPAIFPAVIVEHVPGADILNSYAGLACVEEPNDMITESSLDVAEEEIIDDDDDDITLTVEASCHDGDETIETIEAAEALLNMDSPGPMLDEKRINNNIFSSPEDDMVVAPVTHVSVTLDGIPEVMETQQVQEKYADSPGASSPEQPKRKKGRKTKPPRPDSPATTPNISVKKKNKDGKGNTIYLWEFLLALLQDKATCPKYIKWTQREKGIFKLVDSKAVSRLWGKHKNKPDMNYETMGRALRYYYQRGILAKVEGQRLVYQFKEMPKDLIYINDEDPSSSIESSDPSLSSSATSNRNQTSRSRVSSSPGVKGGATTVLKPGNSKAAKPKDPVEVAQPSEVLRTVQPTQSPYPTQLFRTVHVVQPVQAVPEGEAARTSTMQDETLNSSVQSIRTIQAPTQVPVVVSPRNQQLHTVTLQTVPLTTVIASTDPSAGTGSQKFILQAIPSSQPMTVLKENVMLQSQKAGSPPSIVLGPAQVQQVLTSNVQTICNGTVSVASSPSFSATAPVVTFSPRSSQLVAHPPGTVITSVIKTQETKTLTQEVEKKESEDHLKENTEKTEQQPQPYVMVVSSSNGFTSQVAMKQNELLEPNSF
In short: as §1

EHF = target: T5, EHF (Homo sapiens, UniProt Q9NZC4 1-300); conditions: protein: recombinant; tags: N-terminal GST; dsDNA, one strand shown
T5 sequence: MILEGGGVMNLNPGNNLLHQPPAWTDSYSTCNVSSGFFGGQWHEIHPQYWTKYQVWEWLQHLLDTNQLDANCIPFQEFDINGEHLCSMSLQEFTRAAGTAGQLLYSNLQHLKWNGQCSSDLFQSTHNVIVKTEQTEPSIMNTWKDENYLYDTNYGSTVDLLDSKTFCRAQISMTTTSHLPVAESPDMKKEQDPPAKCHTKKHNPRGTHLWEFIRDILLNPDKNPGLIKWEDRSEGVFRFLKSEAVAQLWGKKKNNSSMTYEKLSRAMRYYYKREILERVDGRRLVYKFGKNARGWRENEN
In short: as §1

SPI1 = SPI1 (Homo sapiens, UniProt P17947 1-270); conditions: protein: recombinant; tags: N-terminal GST; dsDNA, one strand shown
In short: as §1

SPIB = SPIB (Homo sapiens, UniProt Q01892 1-262); conditions: protein: recombinant; tags: N-terminal GST; dsDNA, one strand shown
Sequence of SPIB (Q01892 whole entry): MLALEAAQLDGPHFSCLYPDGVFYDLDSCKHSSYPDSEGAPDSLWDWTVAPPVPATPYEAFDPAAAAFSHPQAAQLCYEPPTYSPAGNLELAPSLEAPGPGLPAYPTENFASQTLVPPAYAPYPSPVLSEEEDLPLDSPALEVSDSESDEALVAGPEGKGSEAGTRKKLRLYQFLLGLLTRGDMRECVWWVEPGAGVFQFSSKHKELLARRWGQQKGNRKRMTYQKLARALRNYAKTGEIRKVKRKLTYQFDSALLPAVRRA
In short: as §1

ELK3 = target: T6, ELK3 (Homo sapiens, UniProt P41970 1-407); conditions: protein: recombinant; tags: N-terminal GST; dsDNA, one strand shown
T6 sequence: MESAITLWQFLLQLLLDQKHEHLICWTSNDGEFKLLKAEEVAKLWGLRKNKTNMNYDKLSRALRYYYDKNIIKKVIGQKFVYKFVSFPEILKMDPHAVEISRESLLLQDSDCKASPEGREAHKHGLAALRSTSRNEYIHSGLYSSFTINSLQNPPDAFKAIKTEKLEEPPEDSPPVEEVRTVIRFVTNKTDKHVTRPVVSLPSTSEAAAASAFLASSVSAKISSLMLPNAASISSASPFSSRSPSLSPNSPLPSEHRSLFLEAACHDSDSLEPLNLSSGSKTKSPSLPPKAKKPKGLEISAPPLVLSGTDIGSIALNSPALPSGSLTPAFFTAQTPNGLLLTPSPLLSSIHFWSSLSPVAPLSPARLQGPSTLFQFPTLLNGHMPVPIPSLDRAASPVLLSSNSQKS
In short: as §1

FEV = target: T7, FEV (Homo sapiens, UniProt Q99581 1-238); conditions: protein: recombinant; tags: N-terminal GST; dsDNA, one strand shown
T7 sequence: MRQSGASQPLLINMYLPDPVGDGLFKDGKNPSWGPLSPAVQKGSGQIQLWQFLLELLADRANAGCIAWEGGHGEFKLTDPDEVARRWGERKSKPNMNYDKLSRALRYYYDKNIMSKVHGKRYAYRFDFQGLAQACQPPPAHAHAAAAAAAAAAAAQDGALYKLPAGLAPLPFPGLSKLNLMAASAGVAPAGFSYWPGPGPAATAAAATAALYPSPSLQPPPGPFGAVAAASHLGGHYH
In short: as §1

ETV5 = ETV5 (Homo sapiens, UniProt P41161 1-510); conditions: protein: recombinant; tags: N-terminal GST; dsDNA, one strand shown
Sequence of ETV5 (P41161 whole entry): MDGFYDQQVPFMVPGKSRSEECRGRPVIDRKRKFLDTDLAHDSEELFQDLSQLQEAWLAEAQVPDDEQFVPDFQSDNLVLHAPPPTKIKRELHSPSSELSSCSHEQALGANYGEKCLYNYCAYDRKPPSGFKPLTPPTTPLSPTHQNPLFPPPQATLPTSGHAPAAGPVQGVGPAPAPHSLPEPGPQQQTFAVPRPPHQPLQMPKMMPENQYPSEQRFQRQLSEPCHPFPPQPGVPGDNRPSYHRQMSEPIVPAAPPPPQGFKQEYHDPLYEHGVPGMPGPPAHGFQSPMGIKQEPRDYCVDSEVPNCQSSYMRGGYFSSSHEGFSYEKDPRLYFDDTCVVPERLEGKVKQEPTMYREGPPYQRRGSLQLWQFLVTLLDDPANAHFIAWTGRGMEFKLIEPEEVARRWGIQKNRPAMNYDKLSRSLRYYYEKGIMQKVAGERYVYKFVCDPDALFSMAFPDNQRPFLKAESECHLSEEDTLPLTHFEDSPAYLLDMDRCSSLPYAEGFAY
In short: as §1

HSF1 = HSF1 (Homo sapiens, UniProt Q00613 1-529); conditions: protein: recombinant; tags: N-terminal GST; chain copies: 3; dsDNA, one strand shown
Sequence of HSF1 (Q00613 whole entry): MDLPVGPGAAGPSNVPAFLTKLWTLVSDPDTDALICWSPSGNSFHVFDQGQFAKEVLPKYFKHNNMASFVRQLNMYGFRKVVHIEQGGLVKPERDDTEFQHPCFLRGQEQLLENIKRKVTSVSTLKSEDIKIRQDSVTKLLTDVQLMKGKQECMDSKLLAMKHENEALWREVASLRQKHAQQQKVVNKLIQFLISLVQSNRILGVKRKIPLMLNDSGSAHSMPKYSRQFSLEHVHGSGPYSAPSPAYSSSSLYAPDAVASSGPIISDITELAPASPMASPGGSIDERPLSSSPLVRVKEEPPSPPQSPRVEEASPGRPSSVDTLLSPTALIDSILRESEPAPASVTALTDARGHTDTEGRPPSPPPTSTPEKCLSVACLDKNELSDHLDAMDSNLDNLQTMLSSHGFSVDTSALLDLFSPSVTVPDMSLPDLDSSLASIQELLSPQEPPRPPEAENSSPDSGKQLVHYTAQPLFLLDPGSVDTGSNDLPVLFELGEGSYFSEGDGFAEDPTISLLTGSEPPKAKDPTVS
In short: as §1

SPIC = target: T8, SPIC (Homo sapiens, UniProt Q8N5J4 1-248); conditions: protein: recombinant; tags: N-terminal GST; dsDNA, one strand shown
T8 sequence: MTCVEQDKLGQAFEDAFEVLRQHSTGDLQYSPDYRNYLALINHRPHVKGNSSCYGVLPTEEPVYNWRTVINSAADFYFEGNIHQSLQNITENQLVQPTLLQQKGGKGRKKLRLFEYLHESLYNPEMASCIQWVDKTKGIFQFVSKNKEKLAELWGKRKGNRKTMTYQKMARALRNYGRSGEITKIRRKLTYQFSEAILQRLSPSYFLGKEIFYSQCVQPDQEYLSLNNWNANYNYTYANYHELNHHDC
In short: as §1

ELF4 = ELF4 (Homo sapiens, UniProt Q99607 1-663); conditions: protein: recombinant; tags: N-terminal GST; dsDNA, one strand shown
Sequence of ELF4 (Q99607 whole entry): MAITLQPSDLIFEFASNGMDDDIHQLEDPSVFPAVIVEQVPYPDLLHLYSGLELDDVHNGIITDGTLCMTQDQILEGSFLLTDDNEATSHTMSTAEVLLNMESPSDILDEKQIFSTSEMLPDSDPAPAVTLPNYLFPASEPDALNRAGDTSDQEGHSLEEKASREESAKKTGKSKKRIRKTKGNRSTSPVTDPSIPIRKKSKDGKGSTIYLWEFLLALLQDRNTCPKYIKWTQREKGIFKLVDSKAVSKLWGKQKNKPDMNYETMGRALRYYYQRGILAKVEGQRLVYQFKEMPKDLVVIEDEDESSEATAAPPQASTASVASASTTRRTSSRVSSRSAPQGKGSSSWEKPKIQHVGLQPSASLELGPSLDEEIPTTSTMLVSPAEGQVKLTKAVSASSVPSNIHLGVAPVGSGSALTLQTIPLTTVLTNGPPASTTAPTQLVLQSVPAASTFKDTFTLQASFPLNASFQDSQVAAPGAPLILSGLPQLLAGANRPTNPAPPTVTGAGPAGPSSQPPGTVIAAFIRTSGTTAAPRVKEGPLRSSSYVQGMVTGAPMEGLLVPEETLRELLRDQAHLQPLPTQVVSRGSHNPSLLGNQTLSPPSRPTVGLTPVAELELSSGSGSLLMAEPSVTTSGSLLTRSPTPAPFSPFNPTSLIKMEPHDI
In short: as §1

ELK4 = target: T9, ELK4 (Homo sapiens, UniProt P28324-2 1-405); conditions: protein: recombinant; tags: N-terminal GST; dsDNA, one strand shown
T9 sequence: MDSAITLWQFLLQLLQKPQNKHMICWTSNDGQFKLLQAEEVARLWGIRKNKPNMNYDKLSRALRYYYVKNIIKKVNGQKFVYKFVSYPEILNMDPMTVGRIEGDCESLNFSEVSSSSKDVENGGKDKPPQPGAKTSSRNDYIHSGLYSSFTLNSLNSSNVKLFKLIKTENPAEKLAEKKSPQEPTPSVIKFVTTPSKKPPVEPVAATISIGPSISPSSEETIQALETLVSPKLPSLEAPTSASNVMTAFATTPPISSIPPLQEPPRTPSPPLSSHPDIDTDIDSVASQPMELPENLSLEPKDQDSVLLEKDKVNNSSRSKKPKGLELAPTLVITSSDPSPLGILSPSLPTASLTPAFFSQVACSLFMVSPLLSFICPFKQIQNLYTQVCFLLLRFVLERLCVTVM
In short: as §1

ETV2 = target: T10, ETV2 (Homo sapiens, UniProt O00321 1-342); conditions: protein: recombinant; tags: N-terminal GST; dsDNA, one strand shown
T10 sequence: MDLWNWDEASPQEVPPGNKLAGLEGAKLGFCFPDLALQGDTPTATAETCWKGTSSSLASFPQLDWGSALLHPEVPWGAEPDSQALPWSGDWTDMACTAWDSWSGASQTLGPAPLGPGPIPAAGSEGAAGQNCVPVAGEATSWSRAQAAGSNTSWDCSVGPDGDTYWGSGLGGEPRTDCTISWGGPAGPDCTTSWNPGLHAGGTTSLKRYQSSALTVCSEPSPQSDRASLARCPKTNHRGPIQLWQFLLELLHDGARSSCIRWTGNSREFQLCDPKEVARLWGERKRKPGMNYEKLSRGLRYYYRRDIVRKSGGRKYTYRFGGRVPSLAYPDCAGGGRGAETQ
In short: as §1

ELF3 = target: T11, ELF3 (Homo sapiens, UniProt P78545 1-371); conditions: protein: recombinant; tags: N-terminal GST; dsDNA, one strand shown
T11 sequence: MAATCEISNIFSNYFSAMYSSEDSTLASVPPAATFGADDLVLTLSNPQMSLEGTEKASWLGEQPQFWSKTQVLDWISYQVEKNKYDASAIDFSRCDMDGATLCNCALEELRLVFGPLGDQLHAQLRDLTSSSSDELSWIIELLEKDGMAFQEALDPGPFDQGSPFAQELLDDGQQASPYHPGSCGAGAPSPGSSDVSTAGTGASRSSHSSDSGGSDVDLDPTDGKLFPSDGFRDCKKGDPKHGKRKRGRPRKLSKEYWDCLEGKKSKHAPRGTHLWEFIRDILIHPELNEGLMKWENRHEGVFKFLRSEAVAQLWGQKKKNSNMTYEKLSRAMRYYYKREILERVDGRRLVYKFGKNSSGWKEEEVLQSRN
In short: as §1

CRX = CRX (Homo sapiens, UniProt O43186 1-299); conditions: protein: recombinant; tags: N-terminal GST; dsDNA, one strand shown
Sequence of CRX (O43186 whole entry): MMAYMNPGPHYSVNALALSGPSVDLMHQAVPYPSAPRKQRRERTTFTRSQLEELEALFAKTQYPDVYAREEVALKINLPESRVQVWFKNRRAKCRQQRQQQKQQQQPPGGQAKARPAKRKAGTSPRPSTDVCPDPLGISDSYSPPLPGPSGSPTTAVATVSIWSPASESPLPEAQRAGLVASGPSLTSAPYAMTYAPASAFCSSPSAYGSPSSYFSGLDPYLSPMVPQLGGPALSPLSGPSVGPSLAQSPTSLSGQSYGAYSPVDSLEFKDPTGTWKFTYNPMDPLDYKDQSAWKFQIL
In short: as §1

ETV1 = ETV1 (Homo sapiens, UniProt P50549 1-477); conditions: protein: recombinant; tags: N-terminal GST; dsDNA, one strand shown
Sequence of ETV1 (P50549 whole entry): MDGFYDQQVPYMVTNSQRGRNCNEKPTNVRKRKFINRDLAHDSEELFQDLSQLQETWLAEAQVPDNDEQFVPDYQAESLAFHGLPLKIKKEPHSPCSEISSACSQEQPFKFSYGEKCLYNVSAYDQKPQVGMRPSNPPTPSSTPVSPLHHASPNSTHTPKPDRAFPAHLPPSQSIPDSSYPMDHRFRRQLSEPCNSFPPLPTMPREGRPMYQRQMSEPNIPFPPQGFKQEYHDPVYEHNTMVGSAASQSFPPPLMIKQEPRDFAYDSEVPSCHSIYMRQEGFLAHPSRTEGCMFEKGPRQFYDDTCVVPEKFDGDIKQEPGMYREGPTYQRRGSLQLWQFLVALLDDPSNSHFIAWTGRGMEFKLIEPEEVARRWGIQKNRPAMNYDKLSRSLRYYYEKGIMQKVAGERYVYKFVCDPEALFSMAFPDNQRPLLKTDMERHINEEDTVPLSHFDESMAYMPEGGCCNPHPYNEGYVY
In short: as §1

## CTACGC
FLI1
  binding signal: 1.71 fold enrichment (6-mer frequency, TF over GST control)
ELK1
  binding signal: 1.59 fold enrichment (6-mer frequency, TF over GST control)
GABPA
  binding signal: 1.56 fold enrichment (6-mer frequency, TF over GST control)
ERG
  binding signal: 1.47 fold enrichment (6-mer frequency, TF over GST control)
ELF1
  binding signal: 1.55 fold enrichment (6-mer frequency, TF over GST control)
EHF
  binding signal: 1.56 fold enrichment (6-mer frequency, TF over GST control)
SPI1
  binding signal: 1.59 fold enrichment (6-mer frequency, TF over GST control)
SPIB
  binding signal: 1.6 fold enrichment (6-mer frequency, TF over GST control)
ELK3
  binding signal: 1.56 fold enrichment (6-mer frequency, TF over GST control)
FEV
  binding signal: 1.62 fold enrichment (6-mer frequency, TF over GST control)
ETV5
  binding signal: 1.6 fold enrichment (6-mer frequency, TF over GST control)
HSF1
  binding signal: 1.39 fold enrichment (6-mer frequency, TF over GST control)
SPIC
  binding signal: 1.36 fold enrichment (6-mer frequency, TF over GST control)
ELF4
  binding signal: 1.51 fold enrichment (6-mer frequency, TF over GST control)
ELK4
  binding signal: 1.6 fold enrichment (6-mer frequency, TF over GST control)
ETV2
  binding signal: 1.57 fold enrichment (6-mer frequency, TF over GST control)
ELF3
  binding signal: 1.57 fold enrichment (6-mer frequency, TF over GST control)
CRX
  binding signal: 1.38 fold enrichment (6-mer frequency, TF over GST control)
ETV1
  binding signal: 1.55 fold enrichment (6-mer frequency, TF over GST control)
